Results filed as inconclusive are left out. The source made the active and inactive calls. Calls follow the shape of the dose curve; as a rule, active = well fitted activation curve with a large enough effect; inconclusive = small, poorly fitted or top-dose-only effect; inactive = flat fitted curve, though single readings scatter.
test: Cell Proliferation Assay against the TMD8 Cell Line (Caspase readout at 16 hrs) (AID 651712); settings: TMD8 lymphoma cells, caspase activation luminescence; series mostly up to 46.1 µM
Text: One class of targeted therapeutics showing early clinical success in killing of ABC DLBCL lines are small molecule inhibitors of the Bruton tyrosine kinase (BTK) 11. Thus, we chose to investigate what additional compounds, if any, would synergize with the BTK inhibitor Ibrutinib (PCI-32765).
Prior to any combination assays, using an NCATS developed oncology compound library called the Mechanism of Interrogation Plate (MIPE), two well studied ABC DLBCL lines (TMD8 and HBL1) were screened using a cell viability assay (CellTiterGlo) and a 12-point titration series for each single agent. These initial experiments offered insight into the concentration range that offered the best coverage of activity and non-activity to assure relevant data is generated. In addition to the viability signature associated with this library, we examined the apoptotic response of each agent versus the TMD8 line as judged by caspase 3/7 activation. Activity was assayed at both 8 and 16 hour time-points to gain an appreciation of which agents induced an apoptotic response in a reasonable timeframe from a therapeutic exposure perspective. MIPE was also assayed for single agent viability in a human mesenchymal stem cell (hMSC) line as a surrogate of each library members potential therapeutic index.
The combination plates were then generated by choosing 20 of the best compounds from this single agent screen and plated in the presence of the BTK inhibitor. The first analysis was carried out using 6x6 dose response blocks for each of the 20 compounds. […] In addition to the cell viability assay, the parallel caspase 3/7 activation and viability in hMSC assays were carried out in the 10x10 format.
A total of 500 log growing TMD8 cells are seeded per well in 5 uL of a RPMI with glutamine (or Glutamax), without phenol red plus 5% FBS and 1X Pen/Strep into 1536 -solid white high base tissue culture treated Greiner One Bio Plates (789173-F) using a multidrop combi dispenser and a small sterile cassette. Compounds and controls totaling 23nL per well (negative control DMSO and positive control 9.2 uM Bortezomib-final) are immediately added to the plates using a 1536 head pin tool from Kalypsys. The plates are then covered with stainless steel gasket lids from Kalypsys and incubated for either 16 hours at 37C under 95% relative humidity with 5% CO2. After the desired incubation time, the plates are removed and allowed to reach room temperature before 3 uL of the Caspase Glo reagent (Promega) is added using an Aurora Flying Reagent Dispenser Bioraptor. The plates are then spun at 1000 rpms to remove bubbles and incubated for 15 minutes at room temperature before read on a ViewLux using a luminescent filter with a 10 second exposure. The relative luciferase units are used to calculated percent activity using DMSO as 0% and Bortezomib as 100%.
Potency is read from the fitted curve at half-maximal effect.

Structure (SMILES) | Potency
COc1ccc(C(=O)c2c(C)n(CCN3CCOCC3)c3ccccc23)cc1 | 20.9 µM (active)
Cc1sc2c(c1C)C(c1ccc(Cl)cc1)=N[C@@H](CC(=O)OC(C)(C)C)c1nnc(C)n1-2 | 0.469 µM (active)
C[C@@H]1[C@@H](CC(C[C@H]2O[C@@H]3O[C@]4(C)CC[C@@H]5[C@H](C)CC[C@@H]([C@H]2C)[C@@]35OO4)C[S+](=O)([O-])c2ccc(COC(=O)N(C)C)cc2)O[C@@H]2O[C@]3(C)CC[C@H]4[C@H](C)CC[C@@H]1[C@@]24OO3 (stereo partly drawn) | 0.209 µM (active)
COc1cc([C@@H]2c3cc4c(cc3[C@H](O)[C@H]3COC(=O)[C@H]23)OCO4)cc(OC)c1OC | 0.0037 µM (active)
Cn1c(CCCC(=O)O)nc2cc(N(CCCl)CCCl)ccc21 | inactive
CNC(=O)N1N=C(c2ccc(N)cc2)c2cc3c(cc2CC1C)OCO3 (stereo not drawn) | 18.7 µM (active)
CO[C@@H](C(=O)N1Cc2[nH]nc(NC(=O)c3ccc(N4CCN(C)CC4)cc3)c2C1)c1ccccc1 | 13.2 µM (active)
CC(O)(CS(=O)(=O)c1ccc(F)cc1)C(=O)Nc1ccc(C#N)c(C(F)(F)F)c1 (stereo not drawn) | inactive
CCCCC/C=C\C/C=C\C/C=C\C/C=C\CCCC(=O)NC1CC1 | inactive
C[C@]12CCC(=O)C(O)=C1CC[C@@H]1[C@@H]2CC[C@]2(C)C(=O)CC[C@@H]12 | inactive
Cn1cc(C2=C(c3cn(C4CCN(Cc5ccccn5)CC4)c4ccccc34)C(=O)NC2=O)c2ccccc21 | 16.6 µM (active)
CN(C)CCN(C)CCc1ccc(Cl)c(Cl)c1 | inactive
COC1(CS(=O)c2ccccc2)CCN(CCc2c[nH]c3ccc(F)cc23)CC1 (stereo not drawn) | inactive

Source: PubChem BioAssay (NCATS)
